Consider 26 compounds from PubChem BioAssay AID1022 (Emory University Molecular Libraries Screening Center, 2008).

Structures are written as SMILES. Out of some 220,000 compounds screened, about 3,300 (1.5%) were called active.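 How the source made its calls: active means compounds that cut the protein-peptide binding signal by more than 50% relative to plate controls in a single-dose test; inactive means the rest.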 Only a selection was taken, and actives are over-represented in it overall.

In this assay the target is Induced myeloid leukemia cell differentiation protein Mcl-1 (Homo sapiens) (UniProt Q07820). In words: Mcl-1/Noxa binding inhibitors, primary screen, biochemical, TR-FRET, 1536-well (AID 1022).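 Further: His-tagged Mcl-1 with rhodamine Noxa BH3 peptide and terbium anti-His antibody; 0% = Mcl-1 plus Noxa peptide wells and 100% = peptide-only wells.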 Particulars: TR-FRET Mcl-1/Noxa peptide binding, 2 h; at 21.7 µM; active compounds read high.
Chain of Induced myeloid leukemia cell differentiation protein Mcl-1 (Homo sapiens) (Q07820 whole entry, looked up): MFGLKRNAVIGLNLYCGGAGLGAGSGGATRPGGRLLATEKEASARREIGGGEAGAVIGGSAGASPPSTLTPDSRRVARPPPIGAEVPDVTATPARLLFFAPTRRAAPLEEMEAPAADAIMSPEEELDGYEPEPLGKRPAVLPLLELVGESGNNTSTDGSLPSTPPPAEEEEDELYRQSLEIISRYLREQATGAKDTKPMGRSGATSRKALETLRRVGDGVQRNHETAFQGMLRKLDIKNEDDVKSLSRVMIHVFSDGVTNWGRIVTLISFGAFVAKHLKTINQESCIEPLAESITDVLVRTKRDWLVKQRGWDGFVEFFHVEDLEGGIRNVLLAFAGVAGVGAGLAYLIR
Usually inhibition stands for the drop in the measured response relative to a control, in per cent. As to `S=C(NCCc1ccccc1)N1CCCCC1`, the inhibition is 21.5% (inactive).

Regarding `N#CC1=C(N)Oc2c(ccc3cccnc23)C1c1ccncc1` (stereo unspecified), the inhibition is -11.2% (inactive).

In the case of `O=[N+]([O-])c1ccc(N=Cc2c(O)ccc3ccccc23)cc1`, the inhibition was -1.02% (inactive).

For the compound `Cc1ccc(NC(=O)c2cc(-c3ccc(C)o3)nc3ccccc23)nc1`, the inhibition was 52.1% (active).

Turning to `Fc1ccc(NC(=S)N2CCc3[nH]c4ccccc4c3C2)cc1`, the inhibition was 14.9% (inactive).

Consider `Oc1ccc(N2CCN(C(=S)NCc3ccccc3)CC2)cc1`, for which the inhibition was 61.1% (active).

Regarding `Cc1cccc(N=C2NC(=O)/C(=C/c3cn(C)c4ccccc34)S2)c1`, the inhibition was 4.96% (inactive).

Consider `COc1ccc(/C=C/C(=O)Nc2ccc(C)cc2)cc1S(=O)(=O)N1CCOCC1`, for which the inhibition is 8.12% (inactive).

In the case of `CCOC(=O)c1sc2nc(CSCC(=O)OCc3ccc(C(=O)OC)o3)[nH]c(=O)c2c1C`, the inhibition was 11.7% (inactive).

Regarding `CC(C)(C)C(=O)OCc1nc(-c2ccc(O)c(O)c2)cs1`, the inhibition was 46.4% (inactive).

`CN1CCN(CCNC(=O)Nc2ccc([N+](=O)[O-])cc2)CC1`: the inhibition is 6.06% (inactive).

Take `COC(=O)Cc1nc2ccccc2[nH]1`: the inhibition is 9.2% (inactive).

Turning to `COc1ccc(CC(=O)NCC(=O)N/N=C/c2cc(Br)ccc2OC)cc1`, the inhibition is 0.9% (inactive).

For the compound `C=CCN1CC(C)/C(=N\O)CC1C` (stereo unspecified), the inhibition is 9.5% (inactive).

With `O=C(N/N=C/c1ccco1)c1csc2c1CCCC2`, the inhibition is 5.75% (inactive).

As for `CN(C)c1cc(-c2ccc(F)cc2)oc(=O)c1Cl`, the inhibition is 11.2% (inactive).

As for `O=C(Nc1ccc(S(=O)(=O)Nc2nccs2)cc1)c1cc(-c2ccncc2)nc2ccccc12`, the inhibition was 89.7% (active).

As for `Cc1ccc(/C=C/C(=O)Nc2ccc([N+](=O)[O-])c(NC(=O)/C=C/c3ccc(C)o3)c2)o1`, the inhibition is 88.8% (active).

In the case of `COc1cc(OC)cc(C(=O)OCC(=O)Nc2ccc(F)cc2F)c1`, the inhibition was 2.79% (inactive).

For the compound `Cc1cc(N2CCN(c3ccc(F)cc3)CC2)n2ncnc2n1`, the inhibition is -1.64% (inactive).

With `Cc1ccc(S(=O)(=O)Nc2nc3ccccc3s2)cc1[N+](=O)[O-]`, the inhibition is 9.42% (inactive).

With `CC(CCO)Nc1nc2c([nH]1)c(=O)n(C)c(=O)n2C` (stereo unspecified), the inhibition is -3.43% (inactive).

For `Nc1c(N(CCO)C(=O)C2CCCCC2)c(=O)[nH]c(=O)n1Cc1ccccc1`, the inhibition is 24.7% (inactive).

Consider `COc1ccc(NC(=O)Nc2ccc3nc(C)c(C)nc3c2)cc1`, for which the inhibition was 32.9% (inactive).

With `CC(=O)NC1C(OCc2ccccc2)OC(COC(C)=O)C(OC(C)=O)C1OC(C)=O` (stereo unspecified), the inhibition was 10.8% (inactive).

As for `CSc1ccc(NC(=O)/C=C/C(=O)O)cc1`, the inhibition is 14.6% (inactive).
